Measurements: PubChem BioAssay AID485317 (Broad Institute, 2010)
Among all 290,000 compounds or so, about 11,000 (3.8%) were called active. For the sample, actives were picked, then their nearest neighbours and some compounds at random. Unmarked numbers belong to inactive results.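 The calls were made as follows: active = mean replicate inhibition above about 79%, with every replicate also reaching it (limit read from the data); inconclusive = only one of the two criteria met; inactive = mean below limit and not every replicate reaching it.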

Target: FAD-linked sulfhydryl oxidase ALR (Homo sapiens) (UniProt P55789)
Sequence (P55789 whole entry, looked up): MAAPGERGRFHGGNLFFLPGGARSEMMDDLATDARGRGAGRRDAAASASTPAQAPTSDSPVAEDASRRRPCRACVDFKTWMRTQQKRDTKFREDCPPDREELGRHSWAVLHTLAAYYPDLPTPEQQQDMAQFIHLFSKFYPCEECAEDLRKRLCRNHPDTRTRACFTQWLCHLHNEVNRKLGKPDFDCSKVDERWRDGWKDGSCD
Assay: inhibitors of human ALR sulfhydryl oxidase, primary screen, biochemical, H2O2 detection, HRP-luminol luminescence, single point (AID 485317)
Settings: purified ALR, DTT oxidation, active compounds read high, concentration not given here

Structure (SMILES) | inhibition
O=c1c2c(nc3n1CCCCC3)sc1c(O)cccc12 | 94.5% (active)
O=C1CCCC(O)=C1N=Nc1ccc2ncsc2c1 | 97.4% (active)
CCn1c(SCc2ccccc2)nc2cc(OC)c(OC)cc2c1=O | -2.54%
Cc1ccc(S(=O)(=O)N(C)c2ccc(OCC(=O)OCC(=O)N(CC#N)c3ccccc3)cc2)cc1 | -18.6%
CCOc1ccc(CC(=O)NCCS(=O)(=O)N2CCN(c3ccccc3)CC2)cc1 | -1.48%
COc1cccc(NC(=O)COC(=O)c2ccc3ccccc3n2)c1 | -1.64%
O=C(COC(=O)c1cc(S(=O)(=O)N2CCOCC2)ccc1Cl)NCCc1ccccc1 | -0.788%
CN1CCN(C(=O)/C(=C\c2cccs2)NC(=O)c2cccs2)CC1 | 9.55%
O=C(Nc1cccc(F)c1)c1cc(-c2ccco2)nc2ccccc12 | 5.76%
CN(CC(=O)NNC(=O)CNC(=O)c1ccccc1Cl)S(=O)(=O)c1ccc(Cl)cc1 | -3.96%
COc1ccc(C(=O)/C=C/c2ccc(-c3ccccc3)cc2)cc1CSCC(=O)O | 99.2% (active)
CSc1ncccc1C(=O)NCC(c1ccco1)N1CCCCC1 (stereo not given) | -3.83%
Cc1ccccc1N1CC(C(=O)Nc2ccc3c(c2)OCO3)CC1=O (stereo not given) | -35.2%
Cc1ccc(C)c(C(=O)COC(=O)Cn2[nH]c(=O)c3ccccc3c2=O)c1 | -2.55%
CCS(=O)(=O)N1Cc2ccccc2CC1C(=O)Nc1ccc(OC)cc1OC (stereo not given) | -16.1%
COc1ccc(NC(=O)CSc2nnc(Cc3ccccc3)c(=O)n2N)cc1 | 98.6% (active)
Cc1ccsc1/C=C1\SC(N2CCOCC2)=NC1=O | -15.8%
O=C(COC(=O)Cc1ccc([N+](=O)[O-])cc1)NC1CCCCCC1 | 3.75%
Cc1ccc(/C=N/NC(=O)CSc2nc3ccccc3o2)cc1 | -3.09%
Oc1ccc(-c2[nH]ncc2-c2nc3ccccc3s2)c(O)c1 | 83.3% (active)
CC(C)(C)OC(=O)C[C@@H]1C/C=C\C[C@@H](CC(=O)N[C@H](CO)Cc2ccccc2)C(=O)NC[C@@H](c2ccccc2)OC1=O | -0.924%
Cc1onc(C(=O)NN)c1-c1csc(COc2ccccc2)n1 | -2.47%
O=C(COC(=O)c1ccc(Br)o1)NC12CC3CC(CC(C3)C1)C2 | -1.81%
O=C(NCCc1ccccc1)c1ccc2c(c1)N(Cc1ccccc1)CCS2 | 10.1%
CC(NC(=O)COC(=O)CCC(=O)c1ccc(Cl)cc1)c1ccccc1 (stereo not given) | -2.75%
CC1(C)CC(=O)C=C(c2cccc3c2Oc2ccccc2S3)C1 | -3.51%
CC1CCCCC12NC(=O)N(CC(=O)Nc1ccc(S(=O)(=O)Nc3ncccn3)cc1)C2=O (stereo not given) | 91.2% (active)
COc1ccccc1-c1nnc2n1N=C(c1ccc(OC(F)F)c(OCC3CC3)c1)CS2 | 0.875%

Structure (SMILES) | inhibition
CCCNC(=O)CCn1cc(-c2ccc(OC)cc2)nc1CCN | 10.4%
CCOCCn1[nH]c2ccccc2c1=O | 52.9%
CC(=O)Nc1ccc(NC(=O)C(NS(=O)(=O)c2ccc3c(c2)OCCO3)C(C)C)cc1 (stereo not given) | 1.95%
O=C(N/C(=C\c1ccc(O)cc1)C(=O)N1CCCCC1)c1ccccc1 | 99% (active)
COc1ccc(NC(=O)COC(=O)c2n[nH]c3ccccc23)c(OC)c1 | -2.04%
CSCCC1NC(=O)N(CC(=O)Nc2cccc(S(=O)(=O)N3CCCCCC3)c2)C1=O (stereo not given) | 9.93%
Cc1cccc(N2C(=O)SC(SC(=Nc3ccccc3)Nc3ccccc3)C2=O)c1 (stereo not given) | 0.802%
CCCCCN(C(=O)CCC(=O)OCC(=O)NC1CCC(C)CC1)c1c(N)n(CCCC)c(=O)[nH]c1=O (stereo not given) | -10.8%
CC(C)c1c(C(=O)N/N=C/c2ccc(-c3ccccc3)cc2)nnn1-c1nonc1N | -10.7%
COc1cc(-c2nn3c(-c4cccc(C)c4)nnc3s2)cc(OC)c1OC | 1.6%
O=C(NNc1cc(Cl)cc(Cl)c1)c1c(F)cccc1Cl | 3.41%
CC(C)(C)C(=O)c1cnc(Nc2ccccc2)s1 | 19.3%
Cc1ccc(OCc2n[nH]c(=S)n2-c2ccccc2)cc1 | 65.2%
CCOc1ccc(CCNC(=O)COC(=O)c2c(OC)cccc2OC)cc1OCC | -5.28%
CCOc1ccc(NS(=O)(=O)c2ccc(Cl)c(C(=O)N(C)Cc3cccnc3)c2)cc1 | -9.87%
CCCN(CC1CC1)C(=S)NC(=O)c1ccccc1Br | -2.06%
COC(=O)c1ccc(SCc2ccccc2)nc1 | -2.47%
S=c1[nH]nc(-c2cc(-c3ccsc3)n[nH]2)n1-c1ccccc1 | 67.2%
COc1ccccc1CNC(=O)c1ccc(Cl)c(S(=O)(=O)N2CCCC2)c1 | -3.23%
CCOC(=O)CSc1nc2ccc(C)cc2[nH]1 | -3.78%
CCCCSc1[nH]c(=O)c(C(=O)OCC)cc1C#N | 90% (active)
CCC(C)N1C(=S)SC(C)(C)C1N(O)C(=O)NC1CCCCC1 (stereo not given) | -8.63%
CCC[C@H]1CCCC/C=C\CCCC(=O)OCCN1C(=O)OC(C)(C)C | -2.32%
CCOC(=O)c1sc2nc(CSCC(=O)OCc3ccc(C(=O)OC)o3)[nH]c(=O)c2c1C | 91.5% (active)
O=S(=O)(NCC1CN(S(=O)(=O)c2ccc3c(c2)OCCO3)C1)c1c(F)cccc1F | -2.88%
O=C(c1cn(-c2ccccc2)nc1-c1cccnc1)N1CCN(S(=O)(=O)c2ccccc2F)CC1 | -0.713%
O=C(NCCCO)c1cc2c([nH]c3ccccc32)c(-c2ccc(F)cc2)n1 | 98% (active)
